Pf growth 48h: P. falciparum growth inhibition at 48 hours (one generation); P. falciparum luciferase growth in erythrocytes, 48 h; Potency, µM (top dose mostly 28.7 µM), without a hit: top-dose activity change, negative = inhibition, most hits filed as inhibitors; hit rate 5.9% among 310,000; AID 504832; further: on the % scale 0 is the no-effect control and ±100 the full control effect
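Cell-based growth assay: transgenic P. falciparum expressing firefly luciferase, cultured in red cells within RPMI 1640 containing 0.5% w/v Albumax, 24 mM bicarbonate and gentamycin. A drop in luciferase activity indicates inhibition.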
AMA1 RON2 block: disrupts binding of P. falciparum AMA1 to RON2; AlphaScreen AMA1-biotinylated RON2 peptide binding; Potency, µM (doses to about 58.2 µM), without a hit: top-dose activity change, negative = inhibition, most hits filed as inhibitors; hit rate 0.2% among 360,000;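 further: 0% = vehicle wells and -100% = peptide control; nearly all actives have a fitted effect of over 45% in size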
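AMA1 (3D7) with his tag at 25 nM final met compounds first, then biotinylated RON2 peptide at 25 nM; detection used donor plus acceptor beads, 10 µg/mL apiece, read by AlphaScreen after 30 min at room temperature.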
SARS PLpro yeast: SARS-CoV PLP inhibition in yeast | hit rate 0.19% among 330,000 | S. cerevisiae expressing SARS-CoV PLpro, growth rescue | AID 485353 | Potency, µM (top dose mostly 32.9 µM), inactives show at the top dose activity, positive = growth rescue, actives largely listed as activators; calls by dose curve; further: 0% is about no effect; nearly all actives have a fitted effect of over 55% in size
Pf growth 96h: inhibits malaria parasite growth, 96 h; P. falciparum luciferase reporter growth, 96 h; AID 504834; hit rate 6.9% among 320,000; Potency, µM (series often up to 28.7 µM), for inactives: at the highest dose activity change, negative = inhibition, usual class: inhibitors; further: on the % scale 0 is the no-effect control and ±100 the full control effect
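Luminescence readout: decreased luciferase signal marks inhibited growth of reporter-expressing P. falciparum in infected red cells (2% hematocrit, 0.05% parasitemia final), exposed to compound two generations (96 h, 37 C, 5% CO2).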
The depositor's hits bear a star; u = inconclusive; x = no result shown; [ ] = another dose, or the depositor's remark. This is a sample that favours compounds with a hit; in the whole collection about 9.4% have one here. Unless noted, the call rests on the fitted dose curve; in most records, active means well fitted curve in the direction sought with a large enough effect; inconclusive means small, poorly fitted or top-dose-only effect, or another doubt; inactive means no such curve, though single readings can be large; an effect the other way counts as inactive or inconclusive. Potency means the concentration at half of the fitted maximal effect.

SMILES	Pf growth 48h	AMA1 RON2 block	SARS PLpro yeast	Pf growth 96h
O=C(Nc1cccc(Cl)c1)Nc1nnc(CSCCOc2ccc(Cl)cc2)s1	12µM*	-3%[11.6 µM]	24%	u
COc1ccc(S(=O)(=O)N2CCc3ccccc32)cc1C(=O)Nc1ccc(C(N)=O)cc1	u	0%	2%	7.4µM*
COc1ccc(-c2nc(CN3CCN(c4ncnc5ccccc45)CC3)c(C)o2)c(OC)c1	u	7%	-1%	8%
CCCNC(=O)c1ccc(N2CCC3(CC2)CC(c2ccccc2)=NO3)c(NC(=O)c2cccc(OC)c2)c1	u	9%	-10%	2.1µM*
COc1cc([N+](=O)[O-])ccc1NC(=O)C[n+]1cccc(C)c1	-26%	5%	7%	u
O=C(Oc1ccc2ccc(OC(=O)N3CCOCC3)cc2c1)N1CCOCC1	47%	-7%	4%	10µM*
COc1ccc(-n2cnc3cc(NC(=O)c4ccco4)ccc32)cc1	x	-8%	-2%	2.3µM*
CN(C(=O)c1ccc(NC(=O)Cc2cccc(NC(=O)C3CCCN(C(=O)C4CCCCC4)C3)c2)cc1)C1CCCC1 (centres undefined)	u	14%	1%	u
O=c1[nH]c(=O)n(-c2ccccc2)c(O)c1/C=C1/C(c2ccccc2)=Nc2ccccc21	u	-11%[2.32 µM]	-68%	9.3µM*
COc1ccc(C(=O)NNC(=O)CCC(=O)Nc2cc(C)on2)cc1	12%	-6%	-14%	17%
O=C(CNS(=O)(=O)c1ccc(Br)cc1)N1CCN(c2ccc(F)cc2)CC1	u	-9%	22%	13µM*
O=C(Nc1ccc(-n2cccc2)cc1)C1CC1	12µM*	-20%	-5%	-23%
CCCCc1nc2cc(C(=O)N3CCNC(=O)C3CC(=O)OC)ccc2o1 (centres undefined)	29%	-1%	0%	u
Cc1ccc(Nc2cc(=O)oc3ccccc23)c(C)c1	u	-5%	-12%	0.13µM*
COc1ccc(CCN2CC(C(=O)Nc3nnc(Cc4ccccc4)s3)CC2=O)cc1OC (centres undefined)	u	0%	1%	u
Cc1cccc(NC(=O)CSc2nc3ccccc3nc2N2CCCC2)c1	u	74%	-1%	32%
CCn1cc(Br)c(C(=O)Nc2cccc(Cl)c2)n1	22%	1%	-16%	-16%
COc1cc(CCC(=O)N2CCN(c3ccc(N4CCOCC4)nn3)CC2)cc(OC)c1OC	x	x	-8%	7.4µM*
Cc1sc(NC(=O)Cn2[nH]c(=O)c3ccccc3c2=O)nc1-c1ccccc1	u	55%	12%	12µM*
Cc1cc2c(NC(=O)CCCC(=O)O)cccc2nn1	6%	-4%	0%	21%
Cc1ccc(C(=O)Nc2cccc(C(=O)O)c2)cc1S(=O)(=O)N1CCOCC1	244%	5%	-1%	x
Nc1nc(SCc2ccc3c(c2)OCCO3)n[nH]1	38%	9%	x	18%[5.75 µM]
Cc1c(C(=O)NCc2ccc3c(c2)OCO3)oc2ccc(S(=O)(=O)N3CCC(C)CC3)cc12	9.3µM*	-13%	16%	58%
O=C(NC1CCCCC1)n1c(=O)oc2ccc(Cl)cc21	20%	8%	28%	14%
O=C(Cc1ccccc1)Nc1ccnn1C1CCN(Cc2nccs2)CC1	-3%	4%	5%	19%
SMILES	Pf growth 48h	AMA1 RON2 block	SARS PLpro yeast	Pf growth 96h
CC(C)(C)SCCNC(=O)c1ccc(CN2CCc3ccccc3C2)cc1	-37%	-3%	3%	-3%
O=C(CCNS(=O)(=O)c1ccc(Br)s1)N1CCN(c2ccccc2)CC1	-6%	-8%	-9%	12µM*
CN1CCN(C(c2ccc(Cl)cc2)c2cc(Cl)c3cccnc3c2O)CC1 (centres undefined)	u	-10%	-23%	u
N#Cc1cccc(NC(=O)c2ccccc2C(=O)O)c1	20%	-7%	3%	8%
CCC(=O)Nc1cccc(-c2nc3ncccc3o2)c1C	u	0%	-2%	u
COc1ccc(NC(=O)Oc2ccccc2)cc1Cl	13%	11%	-2%	15µM*
NC1=NC[C@H](Cc2ccc(O)cc2)N1CCC12CC3CC(CC(C3)C1)C2	2.9µM*	-7%	-3%	1.9µM*
COc1ccc(S(=O)(=O)Nc2ccc(S(=O)(=O)Nc3nccs3)cc2)cc1	5.2µM*	-16%	0%	15%
OCC1CCN(Cc2cn(Cc3ccccc3)nc2-c2cc3ccccc3o2)CC1	u	14%	0%	u
CCCc1nc2ccc(NC(C)=O)cc2c(=O)n1Cc1ccccc1Cl	u	8%	-4%	-20%
O=C(Cc1ccccc1)NNc1c2ccccc2nc2ccccc12	-12%	4%	0%	81%
CCOC(=O)c1csc(N/N=C2\CCc3ccccc32)n1	x	-1%	-1%	13µM*
CCC(=O)Nc1ccc2nc(C3CC3)n(Cc3ccccc3)c(=O)c2c1	65%	37%	1%	-19%
Cc1[nH]c(=O)[nH]c(=O)c1N(C)C	1%	-1%	0%	u
CCOc1ccc(CCNC(=O)CCc2nnc3ccc(N4CCOCC4)nn23)cc1OCC	-2%	0%	4%	13µM*
CC(C)OC(=O)CCC(=O)Nc1ccc(F)cc1	23%	13%	-9%	u
CCc1ccccc1Nc1nc(N)nc(COC(=O)C2CCN(C(=O)c3ccc(F)cc3)CC2)n1	12µM*	8%	2%	u
C=C1C(=O)O[C@@H]2C[C@@H](C)[C@@H]3C=CC(=O)[C@@]3(C)[C@@H](O)[C@H]12	0.83µM*	10%	0%	1µM*
COc1cccc(NC(C)C(=O)N2CC(C)OC(C)C2)c1 (centres undefined)	-1%	0%	-2%	u
COc1ccc(C)cc1N(C(=O)c1cccc(F)c1)c1nc2ccccc2s1	u	-18%	9%	u
COc1cc2c(cc1OC)C(C(C(=O)N(CCc1ccc(OC)c(OC)c1OC)CCc1ccc(OC)c(OC)c1OC)c1ccccc1)=NCC2 (centres undefined)	1.3µM*	x	x	1.5µM*
S=C(S)N1CCCC1	10µM*	2%	x	u
Cc1ccc(CNC(=O)C(NS(=O)(=O)c2cccc3nsnc23)c2ccccc2)cc1 (centres undefined)	u	-19%	-38%	-15%
Cc1cccc(N2CCN(C(=O)CCNS(=O)(=O)c3ccc4c(c3)oc(=O)n4C)CC2)c1C	u	14%	-6%	1.3µM*
Cc1cc(F)ccc1NC(=O)c1cc(S(=O)(=O)N2CCc3ccccc32)cn1C	u	-2%	0%	10µM*
CN(c1ccccc1)S(=O)(=O)c1ccc(NC(=O)C2CC2)cc1	34%	-6%	-8%	6.6µM*
Cc1cc(=O)oc(C)c1C(=O)NCC(C)NC(=O)c1c(C)cc(=O)oc1C (centres undefined)	7%	10%	-3%	x
